A selection: hits, their analogues and other compounds. The true share with any hit is near 1.2%.
RGS4-Gao reg = modulates binding of RGS4 to human Galphao; P09471; Multiplexed bead flow cytometry; actives lie on both sides; binding response (% of control), % at 10 µM; actives 0.33% (n = 220,000); in the data active means binding response below about 49% or above about 150%; inactive means in between;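 further: fluorescent Galphao activated with aluminum fluoride binding bead-coupled RGS4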
Target sequence (P09471 whole entry, looked up): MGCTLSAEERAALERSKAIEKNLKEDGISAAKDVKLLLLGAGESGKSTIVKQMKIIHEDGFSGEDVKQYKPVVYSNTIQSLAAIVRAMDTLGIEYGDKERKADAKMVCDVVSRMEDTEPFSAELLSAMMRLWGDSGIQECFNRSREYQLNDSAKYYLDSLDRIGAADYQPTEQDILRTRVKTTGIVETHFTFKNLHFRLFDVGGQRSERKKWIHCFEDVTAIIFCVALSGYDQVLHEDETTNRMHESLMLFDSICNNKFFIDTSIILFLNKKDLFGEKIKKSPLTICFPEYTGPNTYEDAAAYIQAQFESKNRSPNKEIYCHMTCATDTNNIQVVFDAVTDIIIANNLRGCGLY
GSH bead fluor = compound fluoresces at 488/530 nm on GSH beads; fluorescence (KMESF) at 10 µM; AID 1776; actives 0.25% (n = 190,000); GSH beads flow cytometry, compound fluorescence 488/530 nm; hits give high values; in the data active means fluorescence above about 89;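 further: glutathione beads carrying GST-tagged Bcl family fusion proteins plus one bare bead set; values are compound well signal with DMSO vehicle wells as background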
Avidin bead fluor = avidin bead compound fluorescence profile. Avidin beads, compound fluorescence 488/530 nm, flow cytometry; hits give high values. fluorescence (KMESF) at 10 µM. actives 0.38% (n = 220,000). AID 1775; in the data active means fluorescence above about 47
RGS16-Gao = regulators of human RGS16-Galphao interaction. O15492+P09471. bead-based flow cytometry RGS16-Galphao binding, fluorescence; actives lie on both sides. binding response (% of control), % at 10 µM. actives 0.38% (n = 220,000);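 further: Galphao activated by GDP with aluminum fluoride before binding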
RGS7-Gao reg = modulates binding of RGS7 to human Galphao. AID 1439. Multiplexed bead flow cytometry; actives lie on both sides. binding response (% of control), % at 10 µM. actives 0.35% (n = 220,000); in the data active means binding response below about 49% or above about 150%; inconclusive means no clear call, values can overlap the other calls; inactive means in between;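 further: fluorescent Galphao held in activated GDP-AlF4 state binding bead-coupled RGS7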
RGS8-Gao reg = human RGS8-Galphao interaction regulation; response (percent of control binding), % at 10 µM; AID 1423; multiplexed bead flow cytometry, RGS8-Galphao binding; actives lie on both sides; actives 0.34% (n = 220,000); in the data active means response below about 60% or above about 140%; inactive means in between;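 further: Galphao activated as the GDP aluminium fluoride complex binding bead-coupled RGS8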
RGS-Gao = modulates binding between human RGS4 and Galphao. shares compounds with RGS16-Gao. multiplexed bead flow cytometry, RGS–Galpha-o binding. RGS4–Galpha-o binding response, % at 10 µM. actives 99% (n = 1,600);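 further: fluorescently labeled Galpha-o bound to GDP with aluminium fluoride binding biotinylated RGS beads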
Biotin-avidin = counter-screen: compounds disrupting biotin binding to avidin beads | 1,700 tested, under 10 active | shares compounds with RGS16-Gao | inhibition, % at 10 µM | streptavidin beads, fluorescein-biotin binding, flow cytometry;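 active means inhibition above 50%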;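 further: median green fluorescence of gated singlet beads compared with DMSO control wells; 0% = DMSO wells and 100% = complete loss of bead fluorescence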
RGS8-Gao confirm = confirmation of regulators of human RGS8-Galphao interaction | shares compounds with RGS16-Gao | bead-based flow cytometry RGS8-Galphao binding, fluorescence; actives lie on both sides | binding response (% of control), % at 10 µM | actives 3% (n = 1,700); in the data active means binding response below about 72% or above about 130%; inactive means in between;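 further: Galphao activated as GDP AlF4 complex before binding bead RGS8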
RGS7-Gao confirm = RGS7-Galphao interaction regulation, single point confirmation; bead-based flow cytometry RGS7-Galphao binding; actives lie on both sides; response (percent of control binding), % at 10 µM; AID 1837; actives 7.8% (n = 1,700); shares compounds with RGS16-Gao; in the data active means response below about 75% or above about 130%; inactive means in between;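 further: fluorescent Galphao activated with GDP and aluminum fluoride binding bead-coupled RGS7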
RGS16-Gao conf = RGS16-Galphao interaction regulation, single point confirmation; shares compounds with RGS16-Gao; bead-based flow cytometry, RGS16-Galphao binding; actives lie on both sides; response (% of control binding), % at 10 µM; actives 4% (n = 1,700); in the data active means response below about 74% or above about 130%; inactive means in between;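 further: Galphao activated as the GDP aluminium fluoride complex binding bead-coupled RGS16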
RGS4-Gao single = confirmation of regulators of human RGS4-Galphao interaction; shares compounds with RGS16-Gao; RGS4-Galphao binding, multiplexed bead flow cytometry; actives lie on both sides; binding response (% of control), % at 10 µM; actives 4% (n = 1,700); in the data active means binding response below about 74% or above about 130%; inactive means in between
RGS19-Gao conf = RGS19-Galphao interaction regulation, single point confirmation; bead-based flow cytometry RGS19-Galphao binding; actives lie on both sides; response (percent of control binding), % at 10 µM; actives 5% (n = 1,700); shares compounds with RGS16-Gao; in the data active means response below about 50% or above about 160%; inactive means in between;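 further: 100% = no compound control and 0% = blank background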
Target sequence (P09471 whole entry, looked up): as above
Target sequence (P49795 whole entry, looked up): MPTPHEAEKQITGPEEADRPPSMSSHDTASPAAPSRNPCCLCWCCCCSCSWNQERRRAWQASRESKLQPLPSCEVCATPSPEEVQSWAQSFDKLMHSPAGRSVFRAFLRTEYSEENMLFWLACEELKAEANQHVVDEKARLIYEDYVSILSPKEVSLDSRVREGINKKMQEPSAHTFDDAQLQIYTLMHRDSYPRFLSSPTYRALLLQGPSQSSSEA
* marks the source's active call; other numbers are inactive results; [ ] = remark or other dose. Unless noted, how the calls were made is not given here.

Screening Cc1ccc(NC(=O)c2ccc(OCc3c(C)noc3C)cc2)cc1 returned RGS4-Gao reg 22.8*, Avidin bead fluor 1, RGS16-Gao 26.6, RGS7-Gao reg inconclusive, RGS8-Gao reg 52.9*, Biotin-avidin -0.4, RGS8-Gao confirm 101.4, RGS7-Gao confirm 105.9, RGS16-Gao conf 105.9, RGS4-Gao single 106.3 and RGS19-Gao conf 104.0.
Screening O=C(COc1ccccc1)Nc1ccc(Cl)cc1Cl returned RGS4-Gao reg 98.7, GSH bead fluor 25, Avidin bead fluor 11, RGS16-Gao 98.2, RGS7-Gao reg 99.8 and RGS8-Gao reg 102.6.
Screening Cc1ccc(-c2nn[nH]n2)cc1Cl returned RGS4-Gao reg 111.9, Avidin bead fluor 8, RGS16-Gao 104.5, RGS7-Gao reg inconclusive and RGS8-Gao reg 102.5.
`CCCCN(CCCC)c1cn[nH]c(=O)c1Cl` gave RGS4-Gao reg 22.1*, GSH bead fluor 12, Avidin bead fluor 1, RGS16-Gao 9.8*, RGS7-Gao reg 16.2*, RGS8-Gao reg 13.2*, Biotin-avidin 0.4, RGS8-Gao confirm 103.6, RGS7-Gao confirm 108.6, RGS16-Gao conf 108.7, RGS4-Gao single 103.1 and RGS19-Gao conf 106.6.
CCN(CC)c1ccc(NC(=O)c2cccc(F)c2)c(C)c1 was read as RGS4-Gao reg 44.7*, GSH bead fluor 25, Avidin bead fluor 3, RGS16-Gao 35.5, RGS7-Gao reg 40.3*, RGS8-Gao reg 53.1*, Biotin-avidin inactive, RGS8-Gao confirm 103.0, RGS7-Gao confirm 99.4, RGS16-Gao conf 101.9, RGS4-Gao single 100.8 and RGS19-Gao conf 109.3.
For O=c1oc2ccccc2cc1-c1nc2c(s1)CCc1ccccc1-2 the results were RGS4-Gao reg 96.3, GSH bead fluor 12, Avidin bead fluor 10, RGS16-Gao 104.9, RGS7-Gao reg 103.0 and RGS8-Gao reg 100.5.
For Cc1ccc(-c2nn[nH]n2)cc1 the results were GSH bead fluor 19, Biotin-avidin 2.7, RGS8-Gao confirm 92.0, RGS7-Gao confirm 91.0, RGS16-Gao conf 92.7, RGS4-Gao single 95.1 and RGS19-Gao conf 71.0.
`c1ccc(-c2ccc(C3=Nn4c(Cn5nnc6ccccc65)nnc4SC3)cc2)cc1` gave RGS4-Gao reg 91.3, GSH bead fluor 8, Avidin bead fluor 13, RGS16-Gao 73.6, RGS7-Gao reg 124.4 and RGS8-Gao reg 89.4.
`CCc1ccc(/C=C2/C(=O)N(CC)C(=S)N2C)s1` gave RGS4-Gao reg 197.7*[activator], GSH bead fluor 11, Avidin bead fluor 2, RGS16-Gao 112.7, RGS7-Gao reg 198.8*[activator], RGS8-Gao reg 170.2*[activator], Biotin-avidin -0.5, RGS8-Gao confirm 104.5, RGS7-Gao confirm 105.5, RGS16-Gao conf 104.7, RGS4-Gao single 103.2 and RGS19-Gao conf 95.2.
O=C(Nc1nc(-c2ccccc2)c(C(=O)c2ccccc2)s1)c1ccc(S(=O)(=O)N2CCCC2)cc1 was read as RGS4-Gao reg 296.6*[activator], GSH bead fluor 64, Avidin bead fluor 172*, RGS16-Gao 349.0*[activator], RGS7-Gao reg 381.3*[activator], RGS8-Gao reg 135.3, Biotin-avidin 1.4, RGS8-Gao confirm 103.7, RGS7-Gao confirm 101.0, RGS16-Gao conf 100.6, RGS4-Gao single 103.3 and RGS19-Gao conf 90.6.
Screening Cc1ccc(S(=O)(=O)CC(=O)Nc2ccc(F)c(F)c2F)cc1 returned RGS4-Gao reg -12.1*, Avidin bead fluor -2, RGS16-Gao -6.7*, RGS7-Gao reg inconclusive, RGS8-Gao reg 9.2*, Biotin-avidin -1.0, RGS8-Gao confirm 100.7, RGS7-Gao confirm 101.5, RGS16-Gao conf 99.5, RGS4-Gao single 101.4 and RGS19-Gao conf 97.4.
Screening NS(=O)(=O)c1ccc(NC(=O)COC(=O)CCc2ccc(S(=O)(=O)N3CCOCC3)cc2)cc1 returned RGS4-Gao reg 101.8, Avidin bead fluor 4, RGS16-Gao 102.5, RGS7-Gao reg inconclusive and RGS8-Gao reg 102.8.
Screening OCCC1CN(Cc2nc3c(s2)CCCC3)CCN1CCc1ccccc1 (stereo unspecified) returned RGS4-Gao reg 99.1, GSH bead fluor 17, Avidin bead fluor 5, RGS16-Gao 101.5, RGS7-Gao reg 102.9 and RGS8-Gao reg 99.0.
Screening O=C(NC1CCCCC1)c1ccc(N2CCCC2=O)cc1 returned RGS4-Gao reg 108.2, GSH bead fluor 15, Avidin bead fluor 19, RGS16-Gao 211.1*[activator], RGS7-Gao reg 119.6, RGS8-Gao reg 131.3 and RGS-Gao 108.2*.
`CC(C)CSc1ccc(S(=O)(=O)NCC(=O)O)cc1[N+](=O)[O-]` gave RGS4-Gao reg 125.2, GSH bead fluor 21, Avidin bead fluor 169*, RGS16-Gao 96.3, RGS7-Gao reg 277.8*[activator], RGS8-Gao reg 97.1, RGS-Gao 125.2*, Biotin-avidin -0.2, RGS8-Gao confirm 96.5, RGS7-Gao confirm 98.4, RGS16-Gao conf 97.4, RGS4-Gao single 97.0 and RGS19-Gao conf 97.5.
Cc1cc(C)n(-c2cc(N3CCN(C(=O)c4cccc(Br)c4)CC3)ccc2[N+](=O)[O-])n1 was read as RGS4-Gao reg 100.2, GSH bead fluor 25, Avidin bead fluor 11, RGS16-Gao 103.8, RGS7-Gao reg 101.7 and RGS8-Gao reg 101.8.

Assay outcomes (PubChem BioAssay)
